Screening data deposited in PubChem BioAssay by National Center for Advancing Translational Sciences (NCATS).
Only some compounds are listed: those with a hit (about 5.7% of all), similar ones and a draw of the others.
DRD3 antagonist: antagonists of human D3 dopamine receptor; max response, negative = inhibition, %; hit rate 2.5% among 360,000; AID 652054; P35462; D3R cells, DiscoveRx beta-arrestin luminescence, antagonist mode; hits give low values; in the data active means max response below about -50%; inconclusive means no clear call, values can overlap the other calls
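Cells plated overnight at 1500 cells/well, then exposed to library compounds with dopamine controls for 90 minutes at 37 degrees C. DiscoveRx reagent added for 30–60 minutes at room temperature; luminescence read, quantitative HTS format.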
DRD3 agonist: D3 dopamine receptor (human) agonism; AID 652048; D3R DiscoveRx beta-arrestin cells, luminescence, 90 min; P35462; max activation, %; hit rate 0.58% among 410,000; in the data active means max activation above about 30%
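Cells at 1500/well, incubated overnight, then treated with pinned compounds (dopamine as control) for 90 min at 37 degrees C. DiscoveRx reagent added for 30 - 60 minutes at room temperature; luminescence read.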
GLP-1R agonist: agonists of human GLP-1 receptor | HEK293 GLP-1R CRE-luciferase, luminescence, 4-6 h; cells express a hypersensitive GLP-1R form | hit rate 0.007% among 380,000 | P43220 | Potency, µM (highest dose often 45.6 µM), most hits filed as activators
Target sequence (P43220 whole entry, looked up): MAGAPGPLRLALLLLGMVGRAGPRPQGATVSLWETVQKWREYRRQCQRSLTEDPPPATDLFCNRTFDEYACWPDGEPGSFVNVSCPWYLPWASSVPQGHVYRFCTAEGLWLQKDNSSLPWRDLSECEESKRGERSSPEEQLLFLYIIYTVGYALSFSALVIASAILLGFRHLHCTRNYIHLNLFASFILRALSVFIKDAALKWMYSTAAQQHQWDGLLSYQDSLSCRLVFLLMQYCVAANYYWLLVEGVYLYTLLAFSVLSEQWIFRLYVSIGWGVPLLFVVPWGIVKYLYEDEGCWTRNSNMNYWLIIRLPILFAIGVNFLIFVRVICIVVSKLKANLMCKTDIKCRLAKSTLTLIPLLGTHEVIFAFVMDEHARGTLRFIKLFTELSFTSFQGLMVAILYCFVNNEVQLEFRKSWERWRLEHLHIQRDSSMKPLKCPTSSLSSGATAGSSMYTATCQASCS
ClpP mod: qHTS Assay for Activators of ClpP; hit rate 1.9% among 340,000; purified B. subtilis ClpP, FRET peptide cleavage, 20 min; ATP-dependent Clp protease proteolytic subunit (Bacillus subtilis (strain 168)), P80244; Potency, µM (highest dose often 57.5 µM); active means well fitted falling curve with a large enough effect; inconclusive means small, poorly fitted or top-dose-only effect; inactive means no such curve, though single readings can be large or run the other way; further: the source files actives as falling curves though it sought activators and does not explain the sign; nearly all actives have a fitted effect of over 65% in size
Target sequence (P80244 whole entry, looked up): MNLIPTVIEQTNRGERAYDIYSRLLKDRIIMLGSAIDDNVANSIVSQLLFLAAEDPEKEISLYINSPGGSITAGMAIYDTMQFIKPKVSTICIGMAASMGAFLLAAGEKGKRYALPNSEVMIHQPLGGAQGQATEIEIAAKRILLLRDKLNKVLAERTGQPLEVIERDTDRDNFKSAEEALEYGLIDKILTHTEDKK
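Buffer: 100 mM Tris/HCl pH8, 100 mM KCl, 0.05% low protease BSA, 2.5% glycerol, 0.01% Tween-20. ClpP 10 microg/mL final; 20 min RT; delta FRET normalized to ADEP and DMSO controls.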
GLP1R inv ag: acts as inverse agonist at human GLP-1 receptor; P43220; HEK293 GLP-1R CRE-luciferase, luminescence, 24 h; GLP-1R form is constitutively active; Potency, µM (series often up to 38.3 µM), hits mostly inhibitors; hit rate 1.6% among 410,000; further: nearly all actives have a fitted effect of over 55% in size
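Using stably transfected HEK293 (constitutively active GLP-1R, cAMP-luciferase reporter), compounds were incubated 24 hr and luciferase measured by luminescence.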
GLP1R cytotox: cytotoxicity counter-screen for GLP-1 receptor inverse agonists | AID 624418 | hit rate 0.13% among 410,000 | Potency, µM (top dose mostly 38.3 µM), most hits filed as inhibitors | HEK293 cAMP-luciferase reporter cells, luminescence, 24 h;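 further: loss of luciferase light is scored as toxicity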
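Seeding density was 200 cells/uL; after overnight-length (12 h) culture, 23 nL compounds went on for 24 h at 37 °C. Readout used a luciferase detection reagent, luminescence taken after 12 min at room temperature.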
A number is an active result; n = inactive; u = inconclusive; x = not tested or not shown. Unless noted, the call rests on the fitted dose curve; in most records, active means well fitted curve in the direction sought with a large enough effect; inconclusive means small, poorly fitted or top-dose-only effect, or another doubt; inactive means no such curve, though single readings can be large; an effect the other way counts as inactive or inconclusive.

SMILES	DRD3 antagonist	DRD3 agonist	GLP-1R agonist	ClpP mod	GLP1R inv ag	GLP1R cytotox
O=C1CCC[C@@H]2C[C@@]3(C[C@@H]4CCN1[C@H]24)Nc1ccccc1NC3=NC1CCCCC1	x	x	x	n	x	x
CC1CCCc2sc3nc(N4CCN(CCO)CC4)n4ncnc4c3c21 (stereo not given)	-56.3	n	u	n	n	u
Cc1ccc(SCC(=O)Nc2ccc(N3CCN(C)CC3)c(F)c2)cc1	-53	n	n	u	u	n
O=C(Nc1ccccc1F)c1nc(SCc2ccccc2F)ncc1Cl	x	n	x	n	n	n
COc1ccc(C(=O)NCCn2cc(SCC(=O)NCC3CCCO3)c3ccccc32)cc1 (stereo not given)	n	n	n	n	n	n
CC1CCc2c(cc(-c3ccccc3)n2-c2ccc(C(=O)NC(C)C)cc2)C1 (stereo not given)	x	n	x	n	6.31µM	n
CC(C)CC(NC(=O)C1CCCN1C(=O)OC(C)(C)C)C(=O)NCC(N)=O (stereo not given)	-58.5	n	n	n	n	n
O=C(Nc1ccc(Cl)cc1)C1Cc2c(-c3ccccc3Oc3ccccc3)ccnc2O1 (stereo not given)	n	n	n	n	u	n
CCOC(=O)c1cccc(NC(=O)CCn2c(-c3ccc(F)cc3)cc(C(=O)OCC)c2C)c1	x	n	x	n	10µM	n
O=C(Cn1c(=O)nc(-c2ccccc2)c2cc(Cl)ccc21)NCCCc1ccccc1	x	n	n	n	n	n
OCCNCc1cc(Br)ccc1OCc1ccc(Cl)cc1Cl	n	n	n	n	6.31µM	u
COc1cc2c(cc1NS(=O)(=O)N1CCCCC1)oc1ccccc12	n	n	n	32µM	n	n
Cc1cc(C)c(C#N)c(N2CCN(c3ccccc3)CC2)n1	n	n	n	n	u	n
Cc1ccc2oc(-c3cccc(NC(=O)COc4ccc(Cl)cc4)c3C)nc2c1	x	x	x	n	x	x
COc1ccc(OC)c(C(c2nnnn2C2CCCC2)N2CCN(c3ccccc3F)CC2)c1 (stereo not given)	n	n	n	25.1µM	u	n
CCN(CCCNC(=O)c1cc2c(=O)[nH]c3ccc(C)cc3c2s1)Cc1ccccc1	x	n	x	14µM	u	u
COCOc1ccc(-c2ncc(OC)nc2NC(=O)c2ccsc2)cc1	n	n	n	n	n	n
COc1ccc(NC(=O)C(=O)NCC(=O)Nc2cc(OC)ccc2OC)cc1	n	n	n	10µM	n	n
C/C(=N\NC(N)=S)c1ccc(Cl)s1	n	n	n	n	3.2µM	u
COc1ccc(C2C(C#N)=C(C)NC3=C2C(=O)CC(C)(C)C3)c(OC)c1 (stereo not given)	n	n	n	u	n	n
O=C(Cn1ncc(Cl)c(Cl)c1=O)N1CCN(Cc2ccccc2)CC1	-63.1	n	n	n	u	u
Cc1ccc(NC(=O)/C(C#N)=C/c2cc(C)n(-c3ccc(F)cc3)c2C)cc1C	x	n	x	n	n	n
O=C(N/N=C/c1cccc2nccnc12)c1ccccc1O	n	n	n	n	u	u
Cc1cccc(S(=O)(=O)N(CC(=O)Nc2ccccc2C)Cc2ccco2)c1	n	n	n	n	8.91µM	n
Cc1ccc(NC(=O)c2sc3ccccc3c2Cl)nc1	n	n	n	n	n	n
SMILES	DRD3 antagonist	DRD3 agonist	GLP-1R agonist	ClpP mod	GLP1R inv ag	GLP1R cytotox
CC(=O)Nc1ccc(OCC(O)Cn2c3ccccc3c3ccccc32)c(C)c1 (stereo not given)	n	31	n	n	n	n
CCCCNC(=O)C1c2ccccc2OCC(=O)N1Cc1cccnc1 (stereo not given)	n	n	n	n	n	n
Cc1ccc(OC(=O)CSc2nnc(-c3ccc4c(c3)OCO4)o2)cc1	x	n	x	n	n	n
COc1cc(C2c3c(oc4ccccc4c3=O)C(=O)N2c2nncs2)cc(OC)c1OC (stereo not given)	x	n	x	n	n	n
Cc1cccc(N2CCN(C(=O)c3cnn(-c4ccccc4Cl)c3C3CCN(C(=O)OC(C)(C)C)CC3)CC2C)c1 (stereo not given)	x	n	x	n	n	n
CCOc1ccc(CNC(=O)CN2C(=O)C3CCCCN3c3ccc(C(=O)N4CCCC4)cc32)cc1 (stereo not given)	x	n	x	n	n	n
COCCN1CN(S(=O)(=O)c2ccccc2)c2nc3ccccc3nc21	n	n	n	n	n	n
Cc1cc(C)c2c(n1)nn1c(C)c(CCC(=O)NCc3ccccc3Cl)c(C)nc21	x	n	x	n	n	n
Oc1ccc(Br)cc1CNc1cnc2ccccc2c1	n	n	n	n	11µM	n
C=C(Cl)COc1cc(C)cc2oc(=O)cc(CC)c12	n	n	n	31.6µM	n	n
CCC(=O)NC1CC2CCCC(C1)N2Cc1ccc(C)cc1 (stereo not given)	-108.2	n	n	n	n	n
CC(=O)N1N=C(c2cccc([N+](=O)[O-])c2)OC1c1ccccc1Cl (stereo not given)	-60	n	n	n	n	n
C=CCn1c(SCC#N)nc2ccc(Cl)cc2c1=O	x	x	x	n	x	x
O=S1(=O)CC(O)C(N2CCC(c3ccccc3)CC2)C1 (stereo not given)	n	n	n	n	n	n
CCCCC(=O)Nc1nnc(SCc2cc(=O)n3cc(C)ccc3n2)s1	x	n	x	n	n	n
O=C(O)COc1ccc(/C=N/Nc2nc(Nc3ccccc3)nc(N3CCCCC3)n2)cc1	-50	n	n	x	n	u
Cc1ccc(N=Nc2c(C)[nH]n(C(N)=S)c2=O)cc1C	n	n	n	n	0.5µM	u
CCN(Cc1ccccc1)Cc1c(O)ccc2c(=O)c(-c3ccc(Cl)cc3)coc12	x	n	x	n	n	n
CCc1ccc(NC(=O)CSc2nc(=O)n3cc(C)ccc3n2)cc1	n	n	n	25.1µM	n	n
CC(Sc1nnc(-c2ccncc2)n1C)C(=O)NCC(=O)Nc1ccc(F)c(F)c1F (stereo not given)	n	n	n	n	n	n
COc1cccc(C(=O)N(Cc2ccccc2)Cc2cc3cc4c(cc3[nH]c2=O)OCCO4)c1	n	33.4	n	28.2µM	n	n
CC(=O)Nc1cccc(NC(=O)CSc2nnc(NC(=O)C3CC3)s2)c1	n	n	n	n	n	n
CSc1ccc(CN(C)C(=O)c2cccc(S(=O)(=O)NCc3ccccc3)c2)cc1	n	n	n	n	5µM	n
CCCCN(CCCC)C(=O)c1cc2c(=O)n3ccccc3nc2s1	x	n	x	n	n	n
